Compound activity deposited in PubChem by National Center for Advancing Translational Sciences (NCATS).
SW480 rereplic – A quantitative high throughput screen for small molecules that induce DNA re-replication in SW480 colon adenocarcinoma cells; SW480 DNA re-replication, Hoechst DNA content imaging, 48 h; Potency, µM (series often up to 46.1 µM), without a hit: top-dose re-replication activation, usual class: activators; 1.8% of 340,000 active; AID 624297, 2012; also: potency is read from the fitted curve at half-maximal effect; % of control where 0% means no effect; nearly all actives have a fitted effect of over 55% in size
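Image-based DNA-content assay: after two days of treatment, nuclei were labelled with the DNA dye Hoechst and imaged, and hits were compounds raising the count of nuclei showing high fluorescence intensity.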
RORgamma inh – qHTS for inhibitors of ROR gamma transcriptional activity; Drosophila S2 Gal4-RORgamma UAS-luciferase reporter, 20 h; Potency, µM (top dose mostly 53.6 µM), for the others: top-dose activity change, negative = inhibition, actives largely listed as inhibitors; 5.4% of 310,000 active; also: potency is read from the fitted curve at half-maximal effect; % is scaled to controls: 0 for no effect and ±100 for the full control effect; nearly all actives have a fitted effect of over 60% in size
Target sequence (P51450 whole entry, looked up, the tested form may be a part): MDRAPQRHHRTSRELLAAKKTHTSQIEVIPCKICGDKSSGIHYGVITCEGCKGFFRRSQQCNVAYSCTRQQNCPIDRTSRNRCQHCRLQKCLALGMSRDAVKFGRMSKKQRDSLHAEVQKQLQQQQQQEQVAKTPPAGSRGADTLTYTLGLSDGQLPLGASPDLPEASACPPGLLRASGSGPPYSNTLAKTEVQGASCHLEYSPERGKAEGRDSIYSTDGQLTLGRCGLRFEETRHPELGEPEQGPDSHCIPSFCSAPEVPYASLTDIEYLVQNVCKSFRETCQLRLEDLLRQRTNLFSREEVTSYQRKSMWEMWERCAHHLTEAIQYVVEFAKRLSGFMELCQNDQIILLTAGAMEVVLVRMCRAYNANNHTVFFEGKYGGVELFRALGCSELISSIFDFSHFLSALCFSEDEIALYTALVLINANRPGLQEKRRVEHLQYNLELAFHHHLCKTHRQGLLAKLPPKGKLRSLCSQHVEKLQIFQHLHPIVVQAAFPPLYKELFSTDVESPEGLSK
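Read-out: Photinus luciferase luminescence; inhibitors lower reporter signal. Insect Schneider cells with Gal4-ROR gamma fusion under metallothionein promoter, UAS reporter; 700 uM final copper sulfate induction, 20 hr, ambient temperature.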
VP16 counter – VP16 counterscreen qHTS for inhibitors of ROR gamma transcriptional activity. Drosophila S2 Gal4-VP16 UAS-luciferase, luminescence, 20 h. Potency, µM (series often up to 53.6 µM), without a hit: top-dose activity, negative = inhibition, usual class: inhibitors. 3.5% of 310,000 active. AID 2546, 2010;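 also: Gal4-VP16 expression switched on by copper sulfate through the metallothionein promoter; potency is read from the fitted curve at half-maximal effect; % is scaled to controls: 0 for no effect and ±100 for the full control effect; nearly all actives have a fitted effect of over 50% in size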
IL1B secr inh – qHTS for Inhibitors of Inflammasome Signaling: IL-1-beta AlphaLISA Primary Screen. THP-1 LPS/ATP IL-1B secretion, AlphaLISA, 16 h; hits give low values. activity change, % at 57.5 µM. 4.7% of 360,000 active. AID 743279, 2014; in the data active = activity change below about -50%; inconclusive = mostly about -30% to -49%; also: % is scaled to controls: 0 for no effect and ±100 for the full control effect
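THP-1 cells pretreated 1 hr with compounds (up to 57.5 uM final), then stimulated with LPS (250 ng/mL final) plus ATP (1.25 mM final); secreted IL-1B measured by AlphaLISA after 16 hr, decreased signal indicating inhibition.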
MCF10A rerep – A quantitative high throughput screen for small molecules that induce DNA re-replication in MCF 10a normal breast cells. Potency, µM (series often up to 46.1 µM), inactives show top-dose activity, positive = re-replication, usual class: activators. 2.9% of 350,000 active. MCF 10A DNA re-replication, Hoechst nuclear intensity, 48 h; also: potency is read from the fitted curve at half-maximal effect; % of control where 0% means no effect; nearly all actives have a fitted effect of over 50% in size
Starred values were filed as active, the others as inactive; i = inactive; ? = inconclusive; . = not tested or not shown; [ ] = dose if it differs, or a comment. An excerpt weighted towards active compounds, which were near 11% of everything screened. Unless noted, calls follow the shape of the dose curve; as a rule, active = well fitted curve in the direction sought with a large enough effect; inconclusive = small, poorly fitted or top-dose-only effect, or another doubt; inactive = no such curve, though single readings can be large; an effect the other way counts as inactive or inconclusive.

SMILES	SW480 rereplic	RORgamma inh	VP16 counter	IL1B secr inh	MCF10A rerep
COc1ccc(C(=O)NCCCNC(=O)c2cnccn2)cc1Br	-7%	-5%	2%	22	3%
Cc1cc(C)c(C(CC(=O)c2cccs2)C(C#N)C#N)c(C)c1 (centres undefined)	?	?	?	-105*	?
CCCCCC(=O)c1cc(CC(C(=O)OC)C(=O)OC)cc2cc(OC)c(OC)cc12	.	0%[10 µM]	2%[10 µM]	.	.
COc1ccc(CCNC(=O)c2cccc(NS(=O)(=O)c3ccccc3F)c2)cc1OC	1%	0%	16%	14	3%
O=[N+]([O-])c1ccc(NC(=S)NCCc2ccc(Cl)cc2)cc1	11%	0.63µM*	3.5µM*	-55*	?
CCOC(=O)CCS(=O)(=O)c1nc(-c2ccccc2)cc(C(F)(F)F)n1	27%	24%	?	-99*	?
Cc1ccc(NCCC(=O)c2cccc([N+](=O)[O-])c2)c(C)c1	?	10µM*	?	-16	?
O=C(Nc1nnc(-c2ccco2)o1)c1ccc2ccccc2c1	?	1.4µM*	1.1µM*	-2	?
Cc1cc(C)c(S(=O)(=O)/N=C2\C=CC(=O)C(Cl)=C2)c(C)c1	3%	?	-3%	32	13µM*
COCCN(C(=O)c1ccccc1F)c1nc(-c2ccc(OC)cc2)cs1	?	26%	2%	?	?
Cc1cnc(C(=O)Nc2nnc(C3CC3)s2)cn1	-14%	8.9µM*	-24%	13	-1%
Cc1cc(C)c2nc(-c3cccc(Cl)c3)c(C)c(C(=O)N3CCOCC3)c2c1	36%	4%	-7%	-82*	3%
COc1ccccc1-c1n[nH]c(=S)n1N	-2%	-29%	-2%	3	0%
Nc1ccn([C@@H]2O[C@H](CO)[C@H](O)C2(F)F)c(=O)n1	?	-2%	-6%	.	7%
Cc1ccc(C(=O)NC(=S)Nc2ccc(S(=O)(=O)N3CCN(C)CC3)cc2)cc1	3%	11µM*	-7%	-6	10%
Cc1noc(C)c1-c1ccc2ncnc(NCc3ccc(Br)cc3)c2c1	.	11µM*	11µM*	.	.
CCCC1=NN(C(=O)CCc2ccccc2O)C(O)(C(F)(F)F)C1 (centres undefined)	-3%	?	?	14	4%
N/C(=N\OC(=O)Cc1ccc([N+](=O)[O-])cc1)c1ccc([N+](=O)[O-])cc1	1%	-3%	-18%	-1	9%
O=[N+]([O-])c1nn(-c2ccc3c(c2)OCCO3)n(O)c1=NCc1ccc(F)cc1Cl	-4%	-2%	0%[10 µM]	-11	-9%
CCC(CC)c1nnc(NC(=O)[C@@H](NC(=O)c2cccc(C)c2)C(C)C)s1	1%	20µM*	16µM*	15	4%
Cc1cc2c3c([nH]c2cc1S(=O)(=O)N1CCC2(CC1)OCCO2)CC(C)(C)CC3=O	?	?	-21%	12	23µM*
COCCNC(=O)CN(c1ccc(F)cc1)S(=O)(=O)c1ccc2c(c1)OCCO2	-2%	0%	8%	-3	3%
COc1cccc(C(=O)Nc2nnc(Cc3ccc(OC)c(OC)c3)s2)c1	10%	-22%	-5%	26	4%
N[C@H](Cc1ccc(O)c(O)c1)C(=O)O	-16%	1%[10 µM]	-7%	.	-6%
CCN1C(=O)c2cccc3c(S(=O)(=O)NCc4cccnc4)ccc1c23	5%	-3%	-18%	11	-4%
SMILES	SW480 rereplic	RORgamma inh	VP16 counter	IL1B secr inh	MCF10A rerep
Cc1cc(C(=O)N/N=C/c2ccc([N+](=O)[O-])s2)n[nH]1	?	-40%	?	-6	?
S=C(NCCN1CCCCC1)Nc1ccc(Br)cc1	16µM*	?	-9%	-4	0%
CC(C)OC(=O)c1cc2c(ccn2C)n1CC(=O)N(Cc1ccccc1)c1ccccc1	?	?	?	-64*	18µM*
CCc1ccc(CNc2ccc3c(c2)ncn3C(C)(C)C)cc1	-3%	?	?	-78*	?
Cc1cccc(NC(=O)NNC(=O)c2cc(-c3ccccc3Cl)nc3ccccc23)c1	17%	40%	1%	-14	?
Cc1cc(NCCOCCO)n2ncc(-c3ccc(Cl)cc3)c2n1	17%	-4%	-7%	-4	?
Cn1nnnc1Sc1ncnc2scc(-c3ccc(F)cc3)c12	10µM*	10µM*	24%	-68*	?
CC(C)Cc1cc(C(=O)N(C)C2CCCN(Cc3ccccc3F)C2)n(C)n1 (centres undefined)	16%	0%	-10%	32	1%
Cc1cccc(-n2cnc3cc(C(=O)N4CCc5ccccc54)ccc32)c1	3%	18%	?	-77*	2%
Cc1ccc(-c2c[n+](CC(=O)c3ccc(Br)cc3)c3n2CCCCC3)cc1	0%	-7%	?	-95*	-2%
CC1(C(=O)Nc2cccc(C#N)c2)CCN1C(=O)Cc1ccc(-c2ccccc2)cc1 (centres undefined)	.	.	.	0	.
O=C(Nc1ccc(NC(=O)c2ccco2)nc1)c1cccnc1	-2%	0.79µM*	?	0	-1%
CC(=O)OCCN1C(=O)c2c(C)nc3ccc(S(=O)(=O)N4CCOCC4)cc3c2C1=O	.	-5%	5%	.	.
O=C(NCc1nc2ncc(Br)cc2[nH]1)c1ccccc1	-1%	28%	?	-18	-2%
COc1ccc(/C=N/NC(=O)c2cc(C)oc2C)cc1OCc1ccccc1	0%	10µM*	?	-24	14%
C[C@@H]1CN([C@H](C)CO)C(=O)c2c(c3ccccc3n2C)-c2ccccc2CO[C@H]1CN(C)Cc1ccc(Oc2ccccc2)cc1	.	.	.	-20	.
CCN(CC)S(=O)(=O)c1cccc(NC(=O)Nc2cccc(C(F)(F)F)c2)c1	?	1%	-2%	-93*	23µM*
O=C(Nc1ccc(C(=O)N2CCCCC2)cc1)Nc1cccc(Cl)c1	1%	?	0%	-30	13%
CCOc1c(OC(C)=O)ccc(/C=C/c2ccc3cccc(OC)c3n2)c1[N+](=O)[O-]	?	?	-5%	5	16%
Cc1cc(-c2nnc(SCC(=O)Nc3nccs3)o2)no1	-7%	16µM*	?	-8	-1%
COc1ccc(CC2(CO)CCN(CC3=Cc4cc(Cl)ccc4OC3)CC2)cc1	?	30%	-3%	-87*	23µM*
CCOC(=O)c1sc(=S)n(Cc2ccccc2)c1C	-2%	-15%	-13%	-5	0%
COc1ccc(C=C(C(=O)c2ccccc2)c2ccccc2)cc1	.	.	.	6	.
O=C(NNc1nc2c(F)cccc2s1)C1COc2ccccc2O1 (centres undefined)	-4%	2%	-2%	-13	8%
